Source: PubChem BioAssay (National Center for Advancing Translational Sciences (NCATS))
RORg inh: blocks mouse ROR gamma transcriptional activity; P51450; Drosophila S2 Gal4-RORgamma UAS-luciferase reporter, 20 h; Potency, µM (top dose mostly 53.6 µM), without a hit: top-dose activity change, negative = inhibition, most hits filed as inhibitors; 5.4% of 310,000 active; AID 2551; further: nearly all actives have a fitted effect of over 60% in size
Target sequence (P51450 whole entry, looked up, the tested form may be a part): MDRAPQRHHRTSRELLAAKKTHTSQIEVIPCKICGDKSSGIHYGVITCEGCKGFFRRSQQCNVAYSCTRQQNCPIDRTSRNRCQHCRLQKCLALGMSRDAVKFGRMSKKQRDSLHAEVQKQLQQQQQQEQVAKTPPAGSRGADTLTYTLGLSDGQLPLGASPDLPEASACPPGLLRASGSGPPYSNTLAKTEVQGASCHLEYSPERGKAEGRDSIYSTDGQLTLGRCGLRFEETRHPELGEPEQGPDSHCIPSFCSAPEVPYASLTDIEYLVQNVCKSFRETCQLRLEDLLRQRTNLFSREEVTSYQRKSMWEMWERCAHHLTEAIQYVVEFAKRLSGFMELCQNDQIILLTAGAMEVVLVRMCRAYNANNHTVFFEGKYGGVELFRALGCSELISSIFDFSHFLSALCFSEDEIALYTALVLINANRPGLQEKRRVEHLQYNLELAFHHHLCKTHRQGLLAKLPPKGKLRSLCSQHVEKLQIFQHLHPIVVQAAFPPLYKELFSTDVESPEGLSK
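Stably transfected Drosophila Schneider cells are the test system, with ROR gamma fused to Gal4 and luciferase under UAS control; luminescence is read after 20 hr of 700 uM copper sulfate induction at ambient temperature.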
KinaseGlo FLuc: counter-screen: inhibitors of Kinase-Glo firefly luciferase; Q27757; Kinase-Glo luciferase, ATP luminescence, 8 min; Potency, µM (series often up to 38.3 µM), inactives show at the highest dose activity change, negative = inhibition, most hits filed as inhibitors; 0.28% of 200,000 active; AID 1379; further: nearly all actives have a fitted effect of over 60% in size
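Kinase-Glo luciferase light output from ATP and luciferin was measured with 10 uM ATP, within the enzyme's linear range. Buffer: 50 mM imidazole pH 7.2, 50 mM KCl, 7 mM MgCl2, 0.01% Tween 20, 0.05% BSA; luminescence read after 8 min at ambient temperature.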
VP16 counter: inhibits Gal4-VP16 luciferase reporter, ROR gamma counter-screen. Drosophila S2 Gal4-VP16 UAS-luciferase, luminescence, 20 h. Potency, µM (series often up to 53.6 µM), inactives show at the top dose activity, negative = inhibition, actives largely listed as inhibitors. 3.5% of 310,000 active. AID 2546;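 further: Gal4-VP16 expression switched on by copper sulfate through the metallothionein promoter; nearly all actives have a fitted effect of over 50% in size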
An asterisk follows results filed as active; ? = inconclusive; . = no result given; [ ] = remark or other dose. Rows were chosen to be rich in hits. Some 6.4% of all compounds tested hit in one or more screens of this group. The call rests on the fitted dose curve; in most records, active means well fitted curve in the direction sought with a large enough effect; inconclusive means small, poorly fitted or top-dose-only effect, or another doubt; inactive means no such curve, though single readings can be large; an effect the other way counts as inactive or inconclusive. On the % scale 0 is the no-effect control and ±100 the full control effect; potency means the concentration at half of the fitted maximal effect.

SMILES | RORg inh | KinaseGlo FLuc | VP16 counter
COc1ccc(CNC(=O)CCCCCNc2nc(=S)[nH]c3ccccc23)cc1 | ? | 1% | -3%
COc1ccc(-c2nnc(SCC(=O)NCC3CCCO3)o2)cc1 (stereo unspecified) | 13µM* | . | ?
CCOc1ccccc1/C=N/NC(=O)c1cccc(Cl)c1 | ? | 12% | 2%
Cc1ccc(/C=N/Nc2nc(Cl)c(Cl)cc2Cl)s1 | 11µM* | 9% | ?
C=C(C)CNC(=S)NNC(=O)c1ccncc1 | ? | 2% | -7%
Cc1cccc(OCc2n[nH]c(=S)n2Cc2ccccc2)c1 | 2µM* | -3% | ?
Cc1ccc(OCc2cc(C(=O)N3CCc4[nH]cnc4C3c3ccccn3)no2)cc1C (stereo unspecified) | -5% | . | 3%
C/C(CC(=O)Nc1ccc(N(C)C)cc1)=N\NC(=O)c1ccc(C(C)(C)C)cc1 | ? | . | 4µM*
COc1ccc(OC)c(S(=O)(=O)N2CCC(C(=O)NC3CCCCCC3)CC2)c1 | 24% | . | 8%
C/C(=N/NC(=O)CN1CCN(S(=O)(=O)c2ccc(C)cc2)CC1)c1cccc(O)c1 | 0% | . | 9%
CCNC(=O)CSc1nnc(-c2cc(-c3ccc(Cl)cc3)nc3ccccc23)o1 | 0.2µM* | -2% | ?
CCCc1cc(C(=O)Cc2ccc(F)cc2)c(O)cc1O | 11µM* | -3% | ?
C/C(=N\NC(=O)c1nc2ccccn2c1C)c1ccco1 | -12% | -7% | 8%
O=C1NC[C@H](c2ccccc2)N(CCc2cc(C(F)(F)F)cc(C(F)(F)F)c2)C1=O | 20% | . | -10%
S=c1[nH]nc(-c2ccc3ccccc3n2)n1-c1ccc2ncccc2c1 | ? | 0% | ?
Cc1ccc(-c2n[nH]c(=S)n2/N=C\c2ccco2)cc1 | 6.3µM* | 2% | 5.6µM*
CNC(=S)Nc1ccc(C)cc1 | ? | -3% | 13%
CC(C)NC(=O)N1CC2(CCN(C(=O)c3ccncc3)CC2)C1 | -20% | -3% | -6%
CC/C(=N\NC(=O)c1ccoc1C)c1ccc(C)o1 | 5µM* | -15% | 10%
Cc1ccccc1OCC(=O)Nc1cc(S(=O)(=O)N2CCCCC2)ccc1N1CCN(C)CC1 | 17% | -1% | -13%
O=C(CCCN1C(=O)/C(=C/c2ccccc2Cl)SC1=S)NNC(=O)c1ccc(Cl)cc1Cl | 0.22µM* | . | 4.5µM*
S=c1[nH]nc(-c2cccnc2)n1/N=C/c1ccco1 | ? | 5% | -4%
O=C(Cn1c(=S)[nH]c2ccccc2c1=O)N1CCN(c2ccccc2)CC1 | -13% | 2% | 5%
CCCCNS(=O)(=O)c1ccc2nc(-c3cccnc3)cc(C(=O)NCCCOCC)c2c1 | 39% | -3% | -3%
CC(C)OC(=O)[C@@H]1CC[C@H](C)[C@@H](CCCCO)O1 | 6% | 2% | 3%
SMILES | RORg inh | KinaseGlo FLuc | VP16 counter
NC(=O)NNC(=S)Nc1cccc2ccccc12 | -7% | 1% | -6%
Cc1ccc(OCC(=O)N/N=C/c2ccc([N+](=O)[O-])o2)cc1 | ? | 2% | ?
Cc1[nH]n(-c2ccccc2)c(=O)c1/C=C1\C=NN=C1c1ccccc1 | 11µM* | . | ?
COc1cc2c(cc1NC(=O)COc1ccccc1OC)oc1ccccc12 | 0% | -3% | 6%[0.365 µM]
C[C@@H]1C(=O)N(S(=O)(=O)c2ccc([N+](=O)[O-])cc2)[C@H]1c1ccccc1 | -42% | . | -2%
O=C(NCc1ccccc1)c1ccc(Cc2nc3ccccc3[nH]2)cc1 | . | -2% | .
Cc1ccc(NC2=NCC(=O)N2Cc2cccs2)cc1C | ? | 4% | 7%
N=C1SCC(=O)N1c1nc(-c2ccccc2)cs1 | 8.9µM* | -2% | -4%
CCNC(=S)Nc1ccc(Cc2ccncc2)cc1 | 0% | 0% | -19%
O=C(Nc1nccs1)c1ccc(Cl)cc1[N+](=O)[O-] | 10µM* | -3% | ?
Oc1c(/C=N/Nc2cccc3cccnc23)ccc2ccccc12 | 13µM* | -1% | ?
CCn1cc(C(=O)Nc2ncccc2O)c(=O)c2cc(F)c(N3CCN(C(=O)c4ccco4)CC3)cc21 | -15% | . | -12%
CCOc1cc(C(=O)N/N=C/c2ccoc2)cc(OCC)c1OCC | 0% | . | 11%
COCC(C)n1c(C)cc(C(=O)COC(=O)c2c(NC(C)=O)sc(C)c2C)c1C (stereo unspecified) | 4.5µM* | -2% | -15%
Cc1ccc(C)c(N=Nc2ccc(O)c3ncccc23)c1 | 0.11µM* | -12% | -75%
COc1cc(N=c2ssnc2Cl)cc(OC)c1 | 4µM* | -8% | 7.1µM*
Cc1ccc(N/C(N)=N/c2nc(C)cc(N3CCCCC3)n2)c(C)c1 | -33% | -2% | ?
COCc1cc(=O)[nH]c(Nc2nc(C)c3cc(OC)ccc3n2)n1 | -15% | -1% | -3%
COc1ccc(OC)c(C(=O)Cn2cnc3ccccc3c2=O)c1 | 4% | . | 5%
C[C@@H](C1=C(CCN(C)C)Cc2ccccc21)c1ccccn1 | -15% | -1% | -15%
CC(C)c1ccc(NC(=S)NC2CCN(Cc3ccccc3)CC2)cc1 | 16µM* | -2% | ?
C/C(=N/NC(=O)CN1CCN(Cc2ccccc2Cl)CC1)c1ccco1 | ? | . | 4%
Cc1cccc(C(=O)Oc2ccc(/C=N/O)cc2)c1 | 5.6µM* | -2% | 2µM*
Fc1ccc(C(c2ccc(F)cc2)N2CCN(C/C=C\c3ccccc3)CC2)cc1 | -11% | -1% | -15%
OC(CCCN1CCC(O)(c2ccc(Cl)cc2)CC1)c1ccc(F)cc1 (stereo unspecified) | -14% | 0% | -9%
SMILES | RORg inh | KinaseGlo FLuc | VP16 counter
Cn1cccc1C(=O)N1CCC2(CCCN(Cc3ccccc3)C2)CC1 | -1% | 0% | 4%
CCNC(=O)c1ccccc1SCC(=O)Nc1ccc(F)cc1 | ? | 2% | -4%
C[C@H]1Cc2c(-c3ccccc3)nc3c(c2CO1)CN(C(=O)Nc1cccc(C#N)c1)CC3 | . | 0%[7.66 µM] | .
COc1ccc(NC2=NCCCCC2)cc1 | 6% | . | -3%
CCN1C(=O)C(CC(=O)Nc2ccccc2Cl)N(NC(=O)c2cccc(F)c2)C1=S (stereo unspecified) | 11µM* | . | ?
O=C1[C@H]2[C@H]3[C@H](O)[C@H](O)C/C(=N/OC[C@@H](O)COCc4ccco4)[C@@H]3CC[C@@H]2C(=O)N1C1CCCCC1 | 5%[10 µM] | . | 1%[10 µM]
NS(=O)(=O)c1ccc(NC(=S)NCc2ccccc2Cl)cc1 | -2% | 1% | 18%
CCN(CCC(=O)Nc1cc([N+](=O)[O-])ccc1OC)Cc1ccccc1 | 13% | 1% | -3%
COc1cc(NS(=O)(=O)c2c(C)[nH]c(C)c2C(=O)N2CCCCC2)cc(OC)c1OC | 6% | . | -5%
CCCCCCCN(C(=O)CCl)c1cccc(C)c1 | ? | 2% | ?
O=c1oc2ccccc2cc1-c1nc2c(s1)CCCC2 | ? | 11µM* | ?
Cc1cccc(/C=N/NC(=O)C(C)Nc2cccc3ccccc23)n1 (stereo unspecified) | ? | -2% | ?
CCOC(=O)c1ccc(NC(=S)NC(=O)c2cncc(Br)c2)cc1 | 2.2µM* | . | ?
O=C(N/N=C(\c1ccccc1)c1cccnc1)c1ccc(O)cc1 | 12% | . | 7%
CCC(C)c1ccc(-n2c(=O)c3ccccc3n3c(=S)[nH]nc23)cc1 (stereo unspecified) | ? | . | -2%
CCOc1ccc(S(=O)(=O)Nc2ccc(O)c(Sc3ncn[nH]3)c2)cc1 | ? | 1% | 3.5µM*
COc1cc(CCC(=O)OCC(=O)Nc2ccc(Br)cc2F)cc(OC)c1OC | -2% | . | 8%
